Assay results from PubChem BioAssay AID1159580 (chemical genetic matrix, 2015).
The whole screen tested about 5,500 compounds, of which about 2,000 (36%) were called active. Roughly 18% stayed inconclusive and do not appear here. This is one part of the list. A number with no mark means an inactive call. Rule as the data show it: active = normalized growth mostly below about 0.91 (no sharp cut-off); inconclusive = no clear call, values can overlap the other calls; inactive = mostly above about 0.92.

Assay: chemical genetic growth profiling, strain panel (AID 1159580);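 also: tested at 20 µM; growth read once vehicle control cultures reached saturation at 30 °C; 1 = growth at the plate median or of vehicle wells; lower values mean less growth of the strain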
Settings: S. cerevisiae deletion strains, growth OD
[1] = locus YAL040C, strain CLN3, hits give low values
[2] = locus YER002W, strain NOP16, hits give low values
[3] = locus YNL153C, strain GIM3, hits give low values
[4] = locus YNL175C, strain NOP13, hits give low values
[5] = locus YNL197C, strain WHI3, hits give low values
[6] = locus YNL224C, strain SQS1, hits give low values
[7] = locus YOR083W, strain WHI5 (second series), hits give low values

| SMILES | normalized growth [1] | normalized growth (locus YDR150W, strain NUM1, hits give low values) | normalized growth (locus YDR363W, strain ESC2, hits give low values) | normalized growth [2] | normalized growth (locus YGR229C, strain SMI1, hits give low values) | normalized growth [3] | normalized growth [4] | normalized growth [5] | normalized growth [6] | normalized growth (locus YNL322C, strain KRE1, hits give low values) | normalized growth [7] | normalized growth (locus YPL055C, strain LGE1, hits give low values) | normalized growth (locus YCL061C, strain MRC1 (second series), hits give low values) | normalized growth (locus YGR078C, strain PAC10, hits give low values) | normalized growth (locus YJR075W, strain HOC1, hits give low values) | normalized growth (locus YMR263W, strain SAP30, hits give low values) | normalized growth (locus YMR307W, strain GAS1, hits give low values) | normalized growth (locus YNL128W, strain TEP1, hits give low values) |
| --- | --- | --- | --- | --- | --- | --- | --- | --- | --- | --- | --- | --- | --- | --- | --- | --- | --- | --- |
| NC(=NCc1ccccc1)NC(=O)c1nc(Cl)c(N)nc1N | 1 | 1.02 | 0.994 | 1.01 | 0.999 | 0.993 | 1.01 | 0.996 | 1.02 | 1.01 | 0.965 | 1.01 |  |  |  |  |  |  |
| CC(C)CN(C)c1nc(N)c(C(=O)N=C(N)N)nc1Cl | 0.968 |  |  | 1.04 |  | 0.855 | 1.01 | 1 | 1.03 |  | 0.866 (active) |  | 0.963 | 0.99 | 0.957 | 0.986 | 0.971 | 0.986 |
